# Experimental data: PubChem BioAssay
# The source made the active and inactive calls.
# Legend:
# [1] = tested on: Plasmodium falciparum Sir2 (PF13_0152, Sir2A); experiment: pfSir2 binders on small-molecule microarrays, primary screen, biochemical, small-molecule microarray, 635 nm fluorescence (AID 1098); conditions: small-molecule microarray binding, fluorescence 635 nm; higher = more signal;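 note: score merges spot fluorescence intensity with its signal-to-noise ratio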
# [2] = small-molecule microarray binders of probe aDKK1, primary screen, biochemical, biotinylated probe, 635/667 nm fluorescence (AID 1099); conditions: higher = more signal;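 note: score merges 667nm spot fluorescence with signal to noise across triplicate slides; reference of the scale not given here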
# [3] = small-molecule microarray binders of probe aCHRDL2, primary screen, biochemical, biotinylated probe, 635/667 nm fluorescence (AID 1100); conditions: higher = more signal
# [4] = splicing luciferase reporter signal modulators, primary screen, spliceosome inhibition project, cell-based, HEK293, splice +/- reporter (AID 1101); conditions: luminescence, 24 h, higher = more signal, called active from +8 up or from −8 down;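 note: HEK293 cells carrying a splicing-competent luciferase reporter gene; test concentration not given here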
# [5] = target: Fibroblast growth factor 10 (Homo sapiens) (UniProt O15520); experiment: FGF10 binders on small-molecule microarrays, primary screen, biochemical, small-molecule microarray, 635 nm fluorescence (AID 1102); conditions: FGF10 binding, fluorescence 635 nm, higher = more signal
# [6] = tested on: glycogen synthase kinase-3 (GSK3A per assay name; protocol says GSK3B); experiment: GSK3 binders on small-molecule microarrays, primary screen, biochemical, small-molecule microarray, 635 nm fluorescence, GSK3A (AID 1103); conditions: small-molecule microarray binding, fluorescence 635 nm; higher = more signal; note: the record names both GSK3A and GSK3B
# [7] = target: Epidermal growth factor receptor (Homo sapiens) (UniProt P00533); experiment: EGFR binders on small-molecule microarrays, primary screen, biochemical, small-molecule microarray, 635 nm fluorescence (AID 1104); conditions: EGFR binding, higher = more signal;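 note: score merges 667 nm emission intensity with spot signal to noise over triplicate slides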
# [8] = target: Follistatin-related protein 3 (Homo sapiens) (UniProt O95633); experiment: FSTL3 binders on small-molecule microarrays, primary screen, biochemical, small-molecule microarray, 635 nm fluorescence (AID 1105); conditions: FSTL3 binding, higher = more signal;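 note: score merges emission near 667 nm and signal to noise per printed spot across three slides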
# [9] = target: Dickkopf-related protein 1 (Homo sapiens) (UniProt O94907); experiment: DKK1 binders on small-molecule microarrays, primary screen, biochemical, small-molecule microarray, 635 nm fluorescence scan (AID 1106); conditions: DKK1 binding, higher = more signal;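 note: score merges emission near 667 nm with signal to noise over three replicate slides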
# [10] = tested on: Inhibin beta A chain (activin A); experiment: INHBA (activin A) binders on microarrays, primary screen, biochemical, small-molecule microarray, 635 nm fluorescence scan (AID 1107); conditions: small-molecule microarray binding, higher = more signal;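 note: mouse activin A protein probed at 4.33 µg/mL on printed slides; score merges bound-protein fluorescence near 667 nm with spot signal-to-noise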
# Fibroblast growth factor 10 (Homo sapiens), sequence (O15520 whole entry, looked up): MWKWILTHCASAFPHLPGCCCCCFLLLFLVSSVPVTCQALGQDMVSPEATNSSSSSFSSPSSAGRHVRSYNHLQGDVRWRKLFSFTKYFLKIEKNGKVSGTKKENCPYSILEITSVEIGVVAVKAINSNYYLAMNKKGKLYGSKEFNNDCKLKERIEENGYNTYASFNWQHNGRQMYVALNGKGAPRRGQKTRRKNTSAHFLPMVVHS
# Dickkopf-related protein 1 (Homo sapiens), sequence (O94907 whole entry, looked up): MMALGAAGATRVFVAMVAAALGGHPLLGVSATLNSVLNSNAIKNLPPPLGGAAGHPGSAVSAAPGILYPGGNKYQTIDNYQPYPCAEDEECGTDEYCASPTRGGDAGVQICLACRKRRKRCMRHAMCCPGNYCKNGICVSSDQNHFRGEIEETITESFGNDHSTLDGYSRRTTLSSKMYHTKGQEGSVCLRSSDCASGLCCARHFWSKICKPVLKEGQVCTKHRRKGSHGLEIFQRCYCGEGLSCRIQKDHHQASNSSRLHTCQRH
# Epidermal growth factor receptor (Homo sapiens), sequence (P00533 whole entry, looked up): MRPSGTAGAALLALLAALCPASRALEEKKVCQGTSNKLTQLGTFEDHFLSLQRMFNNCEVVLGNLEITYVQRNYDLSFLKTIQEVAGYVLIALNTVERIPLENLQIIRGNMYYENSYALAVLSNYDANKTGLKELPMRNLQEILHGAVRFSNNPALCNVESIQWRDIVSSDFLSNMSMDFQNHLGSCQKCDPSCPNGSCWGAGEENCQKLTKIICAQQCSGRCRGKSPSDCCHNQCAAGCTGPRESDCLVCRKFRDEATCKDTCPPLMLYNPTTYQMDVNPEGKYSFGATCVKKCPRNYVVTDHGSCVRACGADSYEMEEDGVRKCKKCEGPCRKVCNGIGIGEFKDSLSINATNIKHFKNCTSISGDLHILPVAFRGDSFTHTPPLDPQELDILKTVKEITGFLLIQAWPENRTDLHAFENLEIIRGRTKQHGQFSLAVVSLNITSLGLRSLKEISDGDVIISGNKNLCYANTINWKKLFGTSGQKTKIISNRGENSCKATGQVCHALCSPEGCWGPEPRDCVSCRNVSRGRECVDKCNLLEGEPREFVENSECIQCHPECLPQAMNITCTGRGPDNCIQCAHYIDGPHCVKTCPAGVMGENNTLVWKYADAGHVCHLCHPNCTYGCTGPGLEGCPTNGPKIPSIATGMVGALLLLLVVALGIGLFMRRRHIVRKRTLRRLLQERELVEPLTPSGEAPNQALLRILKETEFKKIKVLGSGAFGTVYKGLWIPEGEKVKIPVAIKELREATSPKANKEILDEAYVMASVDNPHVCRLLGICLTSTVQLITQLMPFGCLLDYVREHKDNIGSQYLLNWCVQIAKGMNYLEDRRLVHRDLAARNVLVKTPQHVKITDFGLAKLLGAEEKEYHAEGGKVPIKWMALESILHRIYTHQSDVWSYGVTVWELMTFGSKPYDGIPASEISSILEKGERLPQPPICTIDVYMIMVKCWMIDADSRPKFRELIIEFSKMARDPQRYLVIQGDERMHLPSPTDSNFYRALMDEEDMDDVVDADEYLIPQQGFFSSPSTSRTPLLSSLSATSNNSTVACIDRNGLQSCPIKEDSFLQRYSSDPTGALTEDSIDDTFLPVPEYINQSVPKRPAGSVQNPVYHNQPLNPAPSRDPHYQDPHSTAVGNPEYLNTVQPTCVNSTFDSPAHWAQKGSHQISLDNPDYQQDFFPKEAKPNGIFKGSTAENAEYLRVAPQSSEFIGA
# Follistatin-related protein 3 (Homo sapiens), sequence (O95633 whole entry, looked up): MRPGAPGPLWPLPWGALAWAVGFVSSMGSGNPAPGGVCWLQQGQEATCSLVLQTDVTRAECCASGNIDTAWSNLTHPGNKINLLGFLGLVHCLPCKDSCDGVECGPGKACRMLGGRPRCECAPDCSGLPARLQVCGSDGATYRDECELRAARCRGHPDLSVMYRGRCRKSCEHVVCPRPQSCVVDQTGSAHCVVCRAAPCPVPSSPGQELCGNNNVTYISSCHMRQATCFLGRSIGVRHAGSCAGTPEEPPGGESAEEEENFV
Structure (SMILES),composite z-score [1],composite z-score [2],composite z-score [3],z-score [4],composite z-score [5],composite z-score [6],composite z-score [7],composite z-score [8],composite z-score [9],composite z-score [10]
C=CCC(OC(C)=O)[C@@H]1[C@@H](N(Cc2ccc(-c3ccccc3)cc2)C(=O)Cc2ccc(OC)cc2)c2cc(OCCCO)ccc2N1C(=O)c1ccc2ccccc2c1 (stereo not given in full),0.0435,0.0361,-0.002,-0.147 (inactive),-0.0566,-0.0533,-0.0792,0.538,-0.0863,1.17
COC(=O)C(CC#Cc1ccc2c(c1)[C@]1(C(=O)N2)[C@H](c2ccccc2OCCO)N2[C@H](c3ccccc3)[C@H](c3ccccc3)OC(=O)[C@H]2[C@@H]1C(=O)N1CCN(c2ncccn2)CC1)C(=O)OC,1.01,-0.216,-0.145,-0.376 (inactive),0.683,1.29,0.484,1.27,0.891,0.143
C=C(CCCC)C(=O)CC[C@@H](OC(C)=O)c1ccc(OCCO)cc1,0.476,-0.276,-0.169,3.03 (inactive),1.48,-0.198,-0.678,0.824,0.268,0.204
CC(C)N1CC=CC23O[C@@H]4/C=C\CCCOC(=O)C4[C@H]2C(=O)N(C(C)CO)[C@@H]3C1=O (stereo not given in full),0.748,-0.4,0.44,-1.09 (inactive),-0.663,-1.02,-0.962,-0.849,-1.35,0.493
COC(=O)C1(CC(C)C)C=C2C(=C(C)C(=O)C2C)CN1 (stereo not given),-0.211,1.34,1.14,1.68 (inactive),0.069,-0.279,-0.155,0.641,-0.15,1.43
CCOC(=O)C1=CC[C@@H](c2ccccc2)N(S(=O)(=O)c2ccc(C)cc2)[C@@H]1C#N,0.921,0.386,0.868,0.694 (inactive),0.562,-0.199,-0.181,0.364,-0.542,0.767
CCOC(=O)C[C@H]1[C@H](OC(=O)c2cc3ccccc3oc2=O)[C@@H](NC(=O)c2ccc(-c3ccccc3)cc2)c2cc(OCCCO)ccc2N1C(=O)Cc1ccc(OC)cc1,0.782,0.0384,-0.037,0.595 (inactive),1.04,0.889,0.419,0.686,0.682,0.321
C[C@]12C(=O)N(CCO)[C@@H]3C(=O)N(c4ccc(Cl)cc4)CC=CC31O[C@@H]1/C=C\CCCOC(=O)C12 (stereo not given in full),-0.617,-0.128,0.776,0.178 (inactive),-1.04,-1.31,-1.51,-1.03,-1.53,0.847
COC(=O)C(CC#Cc1ccc2c(c1)[C@]1(C(=O)N2)[C@H](c2ccc(OCCO)cc2)N2[C@H](c3ccccc3)[C@H](c3ccccc3)OC(=O)[C@H]2[C@@H]1C(N)=O)C(=O)OC,1.01,-0.201,0.669,0.373 (inactive),-0.122,-0.0277,-0.69,0.025,-0.531,0.161
COC(=O)[C@@]1(Cc2ccc(F)cc2)[C@H]2c3cc(C(=O)N(C)C)n(CCF)c3C[C@H]2CN1C(=O)c1ccccc1,-0.0822,0.9,0.987,-1.66 (inactive),0.295,0.139,-0.0604,-0.0956,-0.256,0.856
CN1C(=O)C2C=CC(C(O)COCc3ccccc3)N(Nc3ccc([N+](=O)[O-])cc3[N+](=O)[O-])C2C1=O (stereo not given),0.111,0.753,0.888,0.806 (inactive),-0.0198,-0.443,-1.04,-0.381,-0.82,1.13
[N-]=[N+]=NCc1ccccc1C[C@]1(C(=O)N2CCCCC2)COC(c2ccc(OCCCO)cc2)=N1,0.314,0.0279,0.552,0.0234 (inactive),0.786,1.02,1.1,0.636,0.221,-0.297
COc1ccc([Si](C)(C)[C@@H]2[C@@H](CC(=O)N3CCC[C@H]3CO)O[C@]3(C(=O)N(Cc4cccc(N5C(=O)c6cccc7cccc5c67)c4)c4ccccc43)[C@H]2C)cc1,1.22,-0.164,0.0325,-0.134 (inactive),0.415,0.0816,0.192,0.402,0.655,0.608
